The source made the active and inactive calls. A call without a number means that no potency is given here. The call rests on the fitted dose curve; in most records, active means well fitted activation curve with a large enough effect; inconclusive means small, poorly fitted or top-dose-only effect; inactive means flat fitted curve, though single readings scatter.
Assays:
[1] = Confirmation and Secondary Assay for Modulators of Hemoglobin Beta Chain Splicing at IVS2 654 locus (AID 910);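 further: per-well total GFP intensity by laser scanning cytometry after 2-day treatment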
Outline: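 HeLa cells stably carrying EGFP interrupted by mutant beta-globin IVS2-654 intron (CMV-driven) were treated with compound for 2 days at 37C; corrected splicing was scored as total peak GFP intensity per well (488 nm excitation, 500-520 nm emission).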

[2] = Confirmation and Secondary Assay for Modulators of Hemoglobin Beta Chain Splicing at IVS2 705 locus (AID 930);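 further: HeLa cells stably expressing the EGFP-705 splicing reporter; series mostly up to about 46 µM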
Outline: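 HeLa cells stably carrying EGFP interrupted by mutant beta-globin IVS2-705 intron (CMV-driven) were seeded at 500 cells/well, treated next day with compound for 2 days at 37C; corrected splicing restores EGFP, read as total peak GFP intensity per well.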

Row | SMILES | Potency [1] | Potency [2]
1 | N#Cc1cccc(-c2cncnc2-n2ccnc2)c1 | inactive | inactive
2 | COc1cc2c(cc1OC)-c1cc3ccc(OC)c(OC)c3c[n+]1CC2 | inactive | inactive
3 | CN(C)c1ccc(-c2nccc(NCc3ccccc3)n2)cc1 | inactive | inactive
4 | COc1ccc(CNc2ncncc2-c2ccccc2CN(C)C)c(OC)c1 | inactive | inactive
